# According to the supplement of paper PMC11001985:
# Unmarked numbers belong to inactive results.
# Compound: C#CCNC(=O)CCSSCCC(=O)NCCc1ccc(C=O)c(C=O)c1
# Assay: lysine labeling ratio R10:1 (500 µM / 50 µM probe), SILAC-ABPP in living cells; higher = lower intrinsic lysine reactivity toward the probe, active = 2 or less
# Settings: HeLa; probe concentrations 500 vs 50 µM
# In short: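 Each lysine carries an R value: the filtered median of MS1 peptide ratios of high probe to low probe, with the median then taken over forward and reverse replicates. These came from living SILAC light and heavy HeLa cells in PBS at room temperature labelled with an alkyne-tagged, disulfide-linked lysine probe at 500 µM or 50 µM, in forward and reverse swaps. The lysates were mixed, clicked to biotin-azide, trypsin-digested, captured on neutravidin, released by DTT, alkylated and run by LC-MS/MS on a TIMS-TOF Pro. The highest value allowed is 20.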
# Sequence of UniProt P32004 (P32004 whole entry): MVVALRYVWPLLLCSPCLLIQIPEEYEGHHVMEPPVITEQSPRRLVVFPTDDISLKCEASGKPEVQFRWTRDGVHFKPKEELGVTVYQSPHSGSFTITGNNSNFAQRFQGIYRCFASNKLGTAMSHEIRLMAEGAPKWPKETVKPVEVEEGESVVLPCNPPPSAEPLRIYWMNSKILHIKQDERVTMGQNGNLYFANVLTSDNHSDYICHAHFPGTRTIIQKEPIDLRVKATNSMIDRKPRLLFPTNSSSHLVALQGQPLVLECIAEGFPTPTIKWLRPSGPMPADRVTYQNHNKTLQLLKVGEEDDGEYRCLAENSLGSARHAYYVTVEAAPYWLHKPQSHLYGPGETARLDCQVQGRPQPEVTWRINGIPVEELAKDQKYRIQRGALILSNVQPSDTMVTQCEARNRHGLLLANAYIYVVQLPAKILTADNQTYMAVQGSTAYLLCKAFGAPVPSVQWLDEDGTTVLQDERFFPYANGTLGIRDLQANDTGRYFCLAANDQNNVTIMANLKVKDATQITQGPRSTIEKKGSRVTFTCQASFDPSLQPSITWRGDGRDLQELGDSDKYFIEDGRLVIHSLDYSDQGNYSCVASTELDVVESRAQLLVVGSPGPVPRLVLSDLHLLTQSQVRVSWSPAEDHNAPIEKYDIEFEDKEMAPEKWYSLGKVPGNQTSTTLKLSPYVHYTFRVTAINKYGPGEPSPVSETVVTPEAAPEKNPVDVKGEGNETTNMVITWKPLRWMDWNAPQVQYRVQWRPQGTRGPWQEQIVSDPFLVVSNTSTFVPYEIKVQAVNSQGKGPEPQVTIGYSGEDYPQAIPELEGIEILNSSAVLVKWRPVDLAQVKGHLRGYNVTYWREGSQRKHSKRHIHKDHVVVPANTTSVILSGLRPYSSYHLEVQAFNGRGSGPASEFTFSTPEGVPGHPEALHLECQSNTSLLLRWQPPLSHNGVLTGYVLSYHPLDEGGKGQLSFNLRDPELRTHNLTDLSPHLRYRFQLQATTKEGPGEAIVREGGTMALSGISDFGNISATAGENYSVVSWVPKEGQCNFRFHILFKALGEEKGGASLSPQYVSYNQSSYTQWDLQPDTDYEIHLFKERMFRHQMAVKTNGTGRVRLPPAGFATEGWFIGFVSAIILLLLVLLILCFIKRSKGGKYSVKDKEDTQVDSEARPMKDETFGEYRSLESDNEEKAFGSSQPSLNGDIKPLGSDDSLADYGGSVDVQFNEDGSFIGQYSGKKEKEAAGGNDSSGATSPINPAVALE
# Sequence of UniProt Q13813 (Q13813 whole entry): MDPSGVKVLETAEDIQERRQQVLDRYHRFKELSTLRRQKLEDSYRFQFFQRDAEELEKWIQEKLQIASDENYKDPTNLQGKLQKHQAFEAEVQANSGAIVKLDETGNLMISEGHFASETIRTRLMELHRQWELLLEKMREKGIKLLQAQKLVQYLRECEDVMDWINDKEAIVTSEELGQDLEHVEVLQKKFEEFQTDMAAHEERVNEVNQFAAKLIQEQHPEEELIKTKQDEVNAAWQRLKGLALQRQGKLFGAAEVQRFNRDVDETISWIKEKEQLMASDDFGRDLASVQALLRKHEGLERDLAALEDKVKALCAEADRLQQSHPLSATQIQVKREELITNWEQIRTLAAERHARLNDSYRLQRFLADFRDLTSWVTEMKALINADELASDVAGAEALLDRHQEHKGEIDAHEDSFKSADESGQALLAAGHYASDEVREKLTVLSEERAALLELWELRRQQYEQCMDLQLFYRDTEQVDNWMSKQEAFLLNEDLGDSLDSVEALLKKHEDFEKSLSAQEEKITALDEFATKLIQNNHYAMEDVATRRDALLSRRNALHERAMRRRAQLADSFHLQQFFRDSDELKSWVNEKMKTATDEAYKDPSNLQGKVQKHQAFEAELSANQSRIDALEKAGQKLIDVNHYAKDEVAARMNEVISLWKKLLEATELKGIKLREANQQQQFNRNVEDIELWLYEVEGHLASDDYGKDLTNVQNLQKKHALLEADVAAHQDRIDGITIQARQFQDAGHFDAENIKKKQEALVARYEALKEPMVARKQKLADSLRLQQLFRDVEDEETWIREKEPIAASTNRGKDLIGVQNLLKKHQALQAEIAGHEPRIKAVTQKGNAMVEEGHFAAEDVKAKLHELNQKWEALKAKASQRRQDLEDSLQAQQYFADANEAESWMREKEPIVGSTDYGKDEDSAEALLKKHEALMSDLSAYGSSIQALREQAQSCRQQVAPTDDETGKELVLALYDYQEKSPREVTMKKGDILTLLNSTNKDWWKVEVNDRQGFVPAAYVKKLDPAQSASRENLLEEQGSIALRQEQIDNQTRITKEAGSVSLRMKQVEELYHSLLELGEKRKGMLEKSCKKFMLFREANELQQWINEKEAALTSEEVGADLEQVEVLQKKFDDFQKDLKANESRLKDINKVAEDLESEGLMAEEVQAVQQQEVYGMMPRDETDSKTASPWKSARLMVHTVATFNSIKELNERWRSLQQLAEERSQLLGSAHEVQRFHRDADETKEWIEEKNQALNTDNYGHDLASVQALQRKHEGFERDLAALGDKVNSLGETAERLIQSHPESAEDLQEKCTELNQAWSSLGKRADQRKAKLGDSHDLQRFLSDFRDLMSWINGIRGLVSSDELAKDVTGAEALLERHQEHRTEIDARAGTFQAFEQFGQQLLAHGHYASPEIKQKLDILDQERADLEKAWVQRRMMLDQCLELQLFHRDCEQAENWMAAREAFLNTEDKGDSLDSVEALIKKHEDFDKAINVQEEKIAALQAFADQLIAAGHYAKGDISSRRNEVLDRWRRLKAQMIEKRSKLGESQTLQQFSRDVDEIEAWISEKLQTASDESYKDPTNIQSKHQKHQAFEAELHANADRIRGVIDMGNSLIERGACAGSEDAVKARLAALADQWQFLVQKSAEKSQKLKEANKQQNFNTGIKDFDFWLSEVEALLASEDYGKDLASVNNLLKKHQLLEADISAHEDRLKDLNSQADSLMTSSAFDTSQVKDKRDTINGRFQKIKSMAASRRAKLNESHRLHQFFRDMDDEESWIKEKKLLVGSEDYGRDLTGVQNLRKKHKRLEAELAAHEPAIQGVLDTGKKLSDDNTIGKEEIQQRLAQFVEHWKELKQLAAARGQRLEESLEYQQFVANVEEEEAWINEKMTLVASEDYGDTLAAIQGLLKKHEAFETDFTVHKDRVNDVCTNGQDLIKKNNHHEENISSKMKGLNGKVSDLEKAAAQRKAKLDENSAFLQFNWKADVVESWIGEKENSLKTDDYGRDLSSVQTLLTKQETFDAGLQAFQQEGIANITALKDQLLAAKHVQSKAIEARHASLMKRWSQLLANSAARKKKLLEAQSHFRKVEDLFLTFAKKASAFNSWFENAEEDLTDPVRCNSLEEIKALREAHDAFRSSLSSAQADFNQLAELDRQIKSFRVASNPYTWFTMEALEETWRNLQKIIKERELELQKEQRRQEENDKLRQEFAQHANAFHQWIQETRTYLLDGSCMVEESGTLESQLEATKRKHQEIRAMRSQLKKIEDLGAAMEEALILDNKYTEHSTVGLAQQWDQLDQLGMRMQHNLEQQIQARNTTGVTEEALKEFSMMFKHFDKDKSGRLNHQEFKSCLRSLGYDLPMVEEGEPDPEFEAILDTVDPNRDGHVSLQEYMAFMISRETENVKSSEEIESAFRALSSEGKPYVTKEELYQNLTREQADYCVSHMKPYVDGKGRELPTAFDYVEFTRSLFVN
# Sequence of UniProt P09758 (P09758 whole entry): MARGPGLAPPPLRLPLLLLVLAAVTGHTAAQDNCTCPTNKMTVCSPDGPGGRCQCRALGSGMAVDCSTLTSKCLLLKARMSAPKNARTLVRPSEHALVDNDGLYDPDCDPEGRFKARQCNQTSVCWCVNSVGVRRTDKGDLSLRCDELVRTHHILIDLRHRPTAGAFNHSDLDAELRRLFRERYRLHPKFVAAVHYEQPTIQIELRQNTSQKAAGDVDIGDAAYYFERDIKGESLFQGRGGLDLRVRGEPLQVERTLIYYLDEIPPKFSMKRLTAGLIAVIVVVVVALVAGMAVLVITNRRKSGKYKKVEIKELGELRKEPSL
# Sequence of UniProt O00264 (O00264 whole entry): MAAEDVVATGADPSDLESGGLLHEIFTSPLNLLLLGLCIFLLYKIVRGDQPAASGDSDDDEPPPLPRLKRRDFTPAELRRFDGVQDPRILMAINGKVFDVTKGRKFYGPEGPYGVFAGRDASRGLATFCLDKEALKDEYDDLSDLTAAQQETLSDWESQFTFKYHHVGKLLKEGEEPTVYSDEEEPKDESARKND
# Sequence of UniProt P28070 (P28070 whole entry): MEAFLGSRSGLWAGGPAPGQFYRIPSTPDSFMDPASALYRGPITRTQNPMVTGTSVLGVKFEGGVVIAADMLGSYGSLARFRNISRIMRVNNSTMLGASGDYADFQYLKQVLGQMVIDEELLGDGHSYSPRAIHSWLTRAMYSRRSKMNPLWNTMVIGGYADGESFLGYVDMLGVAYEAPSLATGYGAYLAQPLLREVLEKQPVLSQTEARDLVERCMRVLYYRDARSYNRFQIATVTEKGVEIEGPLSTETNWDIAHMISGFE
# Sequence of UniProt Q9H6B4 (Q9H6B4 whole entry): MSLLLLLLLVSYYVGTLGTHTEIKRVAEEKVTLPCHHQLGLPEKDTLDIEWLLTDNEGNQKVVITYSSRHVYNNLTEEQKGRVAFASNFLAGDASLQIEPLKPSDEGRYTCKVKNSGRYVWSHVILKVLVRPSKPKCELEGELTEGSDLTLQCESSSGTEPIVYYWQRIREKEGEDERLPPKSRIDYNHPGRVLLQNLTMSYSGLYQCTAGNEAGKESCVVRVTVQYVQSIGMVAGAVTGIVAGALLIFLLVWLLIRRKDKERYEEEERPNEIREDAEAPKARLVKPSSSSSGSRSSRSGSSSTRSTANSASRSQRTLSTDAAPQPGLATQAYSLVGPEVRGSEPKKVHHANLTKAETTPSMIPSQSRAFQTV
row,Target,lysine labeling ratio R10:1
1,UniProt Q8N441 (lysine site: K218),1.33 (active)
2,CCT2 (lysine site: K522) (UniProt P78371),3.39
3,WNT5A (lysine site: K283) (UniProt P41221),3.04
4,EPHA2 (lysine site: K468) (UniProt P29317),3.11
5,L1CAM (lysine site: K998) (UniProt P32004),6.57
6,PFKP (lysine site: K688) (UniProt Q01813),1.74 (active)
7,PICALM (lysine site: K324) (UniProt Q13492),1.36 (active)
8,AGRN (lysine site: K1934) (UniProt O00468),2.08
9,CLMP (lysine site: K172) (UniProt Q9H6B4),4.28
10,UniProt Q9UHN6 (lysine site: K1177),6.32
11,UniProt P09758 (lysine site: K138),5.06
12,EPRS (lysine site: K435) (UniProt P07814),2.68
13,L1CAM (lysine site: K515) (UniProt P32004),1.77 (active)
14,UniProt Q9NYU2 (lysine site: K356),1.45 (active)
15,LMAN1 (lysine site: K346) (UniProt P49257),9.39
16,UniProt P62701 (lysine site: K106),2.28
17,BCAP31 (lysine site: K204) (UniProt P51572),1.82 (active)
18,SPTAN1 (lysine site: K719) (UniProt Q13813),3.93
19,UniProt P09758 (lysine site: K231),4.22
20,IGSF3 (lysine site: K642) (UniProt O75054),1.12 (active)

row,Target,lysine labeling ratio R10:1
1,UniProt P05787 (lysine site: K11),6.14
2,EPCAM (lysine site: K168) (UniProt P16422),6.35
3,PSMB4 (lysine site: K201) (UniProt P28070),3.87
4,CCT7 (lysine site: K250) (UniProt Q99832),1.57 (active)
5,UniProt Q8WXI7 (lysine site: K12623),3.22
6,PAICS (lysine site: K110) (UniProt P22234),3.11
7,UniProt O95084 (lysine site: K185),2.74
8,UniProt Q15149 (lysine site: K1520),3.8
9,UniProt Q8WXI7 (lysine site: K12412),1.99 (active)
10,SPTAN1 (lysine site: K1419) (UniProt Q13813),0.907 (active)
11,FLNA (lysine site: K578) (UniProt P21333),1.25 (active)
12,NEGR1 (lysine site: K231) (UniProt Q7Z3B1),0.868 (active)
13,L1CAM (lysine site: K568) (UniProt P32004),3.06
14,XRCC5 (lysine site: K648) (UniProt P13010),1.9 (active)
15,PDCD6IP (lysine site: K640) (UniProt Q8WUM4),0.892 (active)
16,HSP90B1 (lysine site: K733) (UniProt P14625),3.26
17,LTF (lysine site: K320) (UniProt P02788),1.48 (active)
18,TNPO1 (lysine site: K889) (UniProt Q92973),1.09 (active)
19,UniProt P62829 (lysine site: K75),4.96
20,PGRMC1 (lysine site: K105) (UniProt O00264),2.63
